Measurements published in PubChem BioAssay AID1032 (The Scripps Research Institute Molecular Screening Center, 2008).
Screen size: about 200,000 compounds; about 670 (0.34%) were called active. This is one part of a sample in which actives are shown more often than they occur. A number with no mark means an inactive call. Rule as the data show it: active = activation above about 22%; inactive = the rest.

target: Peroxisome proliferator-activated receptor gamma (Homo sapiens) (UniProt P37231); assay: agonists of PPARg-SRC-2 recruitment, primary screen, biochemical, HTS (AID 1032); settings: PPARgamma LBD-SRC-2 recruitment, at 8 µM, hits give high values;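 also: 0% = vehicle and 100% = reference agonist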
Sequence (P37231 whole entry, looked up, the tested form may be a part): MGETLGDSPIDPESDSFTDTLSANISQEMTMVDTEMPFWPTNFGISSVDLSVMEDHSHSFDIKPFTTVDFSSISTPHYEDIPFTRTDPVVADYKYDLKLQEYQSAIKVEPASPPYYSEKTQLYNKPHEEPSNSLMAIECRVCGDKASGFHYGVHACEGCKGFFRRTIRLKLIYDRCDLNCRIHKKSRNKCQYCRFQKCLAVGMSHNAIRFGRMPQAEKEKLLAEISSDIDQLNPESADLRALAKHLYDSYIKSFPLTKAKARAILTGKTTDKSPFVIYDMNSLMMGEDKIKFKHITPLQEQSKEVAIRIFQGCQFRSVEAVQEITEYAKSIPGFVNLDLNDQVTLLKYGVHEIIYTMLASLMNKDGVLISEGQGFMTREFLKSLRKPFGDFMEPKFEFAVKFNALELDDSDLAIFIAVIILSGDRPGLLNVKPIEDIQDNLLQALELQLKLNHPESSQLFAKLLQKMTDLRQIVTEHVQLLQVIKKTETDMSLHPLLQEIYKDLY

SMILES | activation
O=C1NC(=O)N(c2ccccc2)C(=O)/C1=C/c1ccc([N+](=O)[O-])s1 | 0.92%
CCN1CCN(c2ccc([N+](=O)[O-])cc2C#N)CC1 | 6.97%
COc1cc(-n2c(=S)[nH]c3ccc(C)cc3c2=O)c(Cl)cc1Cl | 24.8% (active)
CN(C)/C=C(\C=[N+](C)C)c1[nH]ncc1[N+](=O)[O-] | 3.67%
Cc1ccsc1C(=O)C1CCCN(Cc2ccc(O)cc2)C1 (stereo not given) | 4.16%
CSC1=NP(=S)(SC)N(C)c2nc3n(c21)CCC3 (stereo not given) | 76.2% (active)
CC(C)CN1CCN(Cc2ccccc2C(F)(F)F)CC1CCO (stereo not given) | -9.41%
O=C(Cc1ccccc1[N+](=O)[O-])N1CCN(Cc2ccc3c(c2)OCO3)CC1 | 0.02%
Cc1cccc2c(CCN)c[nH]c12 | 0.78%
COc1ccc(CN2C(=O)NC(=O)/C(=C\c3ccc(OC)c(OC)c3OC)C2=O)cc1 | 11%
